{"source": "PubChem BioAssay", "data": [{"test": "hepatitis C replication reporter changes, two-sided – Huh7 cells, luciferase reporter, HCV replication inhibitor project, primary screen (AID 1109);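 further: huh7 hepatoma cells harbouring a luciferase neomycin HCV replicon reporter; luciferase luminescence as measure of HCV replicon replication; test concentration not given here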", "details": "Huh7 HCV replicon luciferase reporter, 48 h; higher = more signal", "values": [{"smiles": "CCCN1C(=O)[C@]2(Cc3ccccc3)N=C(c3ccc(OCCCO)cc3)O[C@@H]2c2ccccc21", "z-score": -2.7}, {"smiles": "C[C@H]1C2=C3C(CC[C@H]4C(OCc5ccc(F)cc5C(F)(F)F)OC[C@](C)([C@@H]34)N(C(=O)OC(C)(C)C)C2)C2COC(=O)OCC21", "note": "(stereo not given in full)", "z-score": -1.84}, {"smiles": "O=C1c2ccccc2[C@](Cc2ccccc2I)(C(=O)NCCN2CCOCC2)[C@H](c2ccc(CO)cc2)N1Cc1ccccc1", "z-score": -1.79}, {"smiles": "COC(=O)[C@@]1(Cc2ccc(OC)cc2)[C@H]2c3cc(C(=O)N(C)C)n(Cc4nc5ccccc5[nH]4)c3C[C@H]2CN1C(=O)c1ccccc1", "z-score": -1.81}, {"smiles": "C[C@]1(C(=O)NC2CC2)c2ccccc2C(=O)N(Cc2ccc(OC(F)(F)F)cc2)[C@H]1c1ccc(CO)cc1", "z-score": -0.144}, {"smiles": "CN(C)CCCNC(=O)[C@@H]1c2ccccc2C(=O)N(CC23CC4CC(CC(C4)C2)C3)[C@H]1c1ccc(CO)cc1", "z-score": -3.1}, {"smiles": "CC1CC/C=C\\[C@H]2OC34C=CCN(C(C)C)C(=O)[C@H]3N(CCCCCO)C(=O)[C@@H]4C2C(=O)O1", "note": "(stereo not given in full)", "z-score": 0.205}, {"smiles": "C=CCOC(=O)[C@H]1[C@@H]2C(=O)O[C@@H](c3ccccc3)[C@@H](c3ccccc3)N2[C@@H](c2ccc(OCCOC(=O)[C@H]3C[C@H]4C(=O)N[C@@H](Cc5ccccc5)C(=O)N4[C@H]3c3cccc(OCCO)c3)cc2)[C@]12C(=O)Nc1ccc(I)cc12", "z-score": -1.68}, {"smiles": "CC(C)CN1C(=O)[C@@]2(c3ccc([N+](=O)[O-])cc3)CC(=O)N(CC34CC5CC(CC(C5)C3)C4)[C@@H]2c2ccc(CO)cc21", "z-score": -1.07}, {"smiles": "C=C(CCCC)/C(=C/C[C@@H](OC(C)=O)c1ccc(CO)o1)c1cc(C(=O)OC)ccc1OC", "z-score": -1.79}, {"smiles": "COC(=O)C1(Cc2ccccc2)C=C2C(=C(C(C)C)C(=O)C2C)CN1", "note": "(stereo not given)", "z-score": -0.735}, {"smiles": "COc1ccc([Si](C)(C)[C@@H]2[C@@H](CCO)O[C@]3(C(=O)N(Cc4cccc(N5C(=O)c6cccc7cccc5c67)c4)c4ccccc43)[C@H]2C)cc1", "z-score": -4.47}, {"smiles": "C=CCC(OC(C)=O)[C@@H]1[C@@H](N(Cc2cc3ccccc3o2)C(=O)Cc2ccc(F)cc2)c2cc(OCCCO)ccc2N1C(=O)c1ccc2ccccc2n1", "note": "(stereo not given in full)", "z-score": 0.476}, {"smiles": "C=CCOC(=O)[C@@H]1[C@H]2C(=O)O[C@H](c3ccccc3)[C@H](c3ccccc3)N2[C@H](c2ccc(OCCOC(=O)[C@H]3C[C@H]4C(=O)N[C@@H](CCCC[N+](C)(C)C)C(=O)N4[C@H]3c3ccc(O)cc3)cc2)[C@@]12C(=O)Nc1ccc(I)cc12", "z-score": -0.908}, {"smiles": "[N-]=[N+]=Nc1ccccc1[C@@H]1OC(c2ccc(OCCCO)cc2)=N[C@]1(CCS(=O)(=O)c1ccccc1)C(=O)NCCN1CCOCC1", "z-score": -0.485}]}]}
